Screens deposited in PubChem by National Center for Advancing Translational Sciences (NCATS).
Most compounds without a hit are left out; they make up all but 5.9% or so of the library.
VP16 counter = VP16 counterscreen qHTS for inhibitors of ROR gamma transcriptional activity | Drosophila S2 Gal4-VP16 UAS-luciferase, luminescence, 20 h | Potency, µM (doses to about 53.6 µM), for the others: at the highest dose activity, negative = inhibition, most hits filed as inhibitors | hit rate 3.5% among 310,000 | AID 2546, 2010;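 note: Gal4-VP16 expression switched on by copper sulfate through the metallothionein promoter; % is set by controls: 0 for no effect and ±100 for the full control effect; nearly all actives have a fitted effect of over 50% in size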
GLP1R inv ag = qHTS of GLP-1 Receptor Inverse Agonists (Inhibition Mode). hit rate 1.6% among 410,000. AID 624417, 2012. Potency, µM (top dose mostly 38.3 µM), without a hit: at the highest dose activity change, negative = inhibition, usual class: inhibitors. Glucagon-like peptide 1 receptor (Homo sapiens), P43220. HEK293 GLP-1R CRE-luciferase, luminescence, 24 h; GLP-1R form is constitutively active; note: % is set by controls: 0 for no effect and ±100 for the full control effect; nearly all actives have a fitted effect of over 55% in size
Target sequence (P43220 whole entry, looked up): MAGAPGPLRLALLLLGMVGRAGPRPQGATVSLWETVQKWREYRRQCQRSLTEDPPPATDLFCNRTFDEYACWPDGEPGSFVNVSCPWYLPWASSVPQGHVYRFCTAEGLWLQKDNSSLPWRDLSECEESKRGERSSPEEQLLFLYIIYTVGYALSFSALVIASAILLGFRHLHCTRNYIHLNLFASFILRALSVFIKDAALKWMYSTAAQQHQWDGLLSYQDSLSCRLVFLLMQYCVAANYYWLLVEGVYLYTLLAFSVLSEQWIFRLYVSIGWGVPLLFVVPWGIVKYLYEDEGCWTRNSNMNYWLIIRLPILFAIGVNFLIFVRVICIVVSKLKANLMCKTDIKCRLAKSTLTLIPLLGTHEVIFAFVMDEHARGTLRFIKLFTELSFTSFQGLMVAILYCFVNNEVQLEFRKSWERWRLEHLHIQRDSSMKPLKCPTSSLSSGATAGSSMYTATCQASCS
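GLP-1R inverse agonism mode: basal reporter luminescence in engineered HEK293 cells measured after one day of compound exposure at 37 deg C, with a 12 min room-temperature detection step.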
GLP1R ag = qHTS of GLP-1 Receptor Agonists; Glucagon-like peptide 1 receptor (Homo sapiens), P43220; HEK293 GLP-1R CRE-luciferase, luminescence, 4-6 h; cells express a hypersensitive GLP-1R form; Potency, µM (titrated, usually from 45.6 µM), for inactives: at the top dose activation, usual class: activators; hit rate 0.007% among 380,000; AID 624172, 2012; note: % of control where 0% means no effect
RORg inh = qHTS for inhibitors of ROR gamma transcriptional activity; AID 2551, 2010; hit rate 5.4% among 310,000; Nuclear receptor ROR-gamma (Mus musculus), P51450; Potency, µM (doses to about 53.6 µM), for inactives: top-dose activity change, negative = inhibition, most hits filed as inhibitors; Drosophila S2 Gal4-RORgamma UAS-luciferase reporter, 20 h; note: % is set by controls: 0 for no effect and ±100 for the full control effect; nearly all actives have a fitted effect of over 60% in size
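In this cell-based reporter format, copper sulfate (700 uM final) drives Gal4–ROR gamma fusion expression from a metallothionein promoter in Drosophila Schneider cells; compounds preincubated 1 hr, reporter read after 20 hr at ambient temperature.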
GLP1R cytotox = qHTS of GLP-1 Receptor Inverse Agonists: Cytotox Screen; Potency, µM (doses to about 38.3 µM), without a hit: top-dose activity change, negative = inhibition, hits mostly inhibitors; hit rate 0.13% among 410,000; HEK293 cAMP-luciferase reporter cells, luminescence, 24 h;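 note: loss of luciferase light is scored as toxicity; % is set by controls: 0 for no effect and ±100 for the full control effect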
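Luminescence readout: signal drop marks cytotoxicity. Plated cells grew 12 h at 37 °C, 5% CO2, received 23 nL compound for 24 h, then got luciferase reagent, read after 12 min at RT.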
Active calls of the source: *; [ ] = remark or other dose. Calls come from the whole dose curve; as a rule, active = well fitted curve in the direction sought with a large enough effect; inconclusive = small, poorly fitted or top-dose-only effect, or another doubt; inactive = no such curve, though single readings can be large; an effect the other way counts as inactive or inconclusive. Potency is the fitted concentration of half-maximal effect.

COc1ccc(/C=C/C(=O)NC(=S)N2CCN(C)CC2)cc1 was read as VP16 counter inconclusive, GLP1R inv ag 24.1%[7.66 µM], GLP1R ag 7.1%, RORg inh 5.62µM* and GLP1R cytotox 0.3%[7.66 µM].
`CCOc1ccc(-n2c(=O)c3c4c(sc3n(CC(=O)NC(C)CC)c2=O)CCCC4)cc1` (stereo unspecified) gave GLP1R inv ag 8.8% and GLP1R cytotox -8.8%.
`CC1=C(/C=C/C(C)=N\NC(=O)c2ccncc2)C(C)(C)CCC1` gave VP16 counter inconclusive, GLP1R inv ag -17.5%, GLP1R ag 6.8%, RORg inh 7.94µM* and GLP1R cytotox 3.5%.
Screening CCOc1ccc(NC(=O)c2nc(S(=O)(=O)Cc3ccccc3F)ncc2Cl)cc1 returned GLP1R inv ag 11.2µM* and GLP1R cytotox inconclusive.
`COc1cccc(C(=O)C2CCCN(Cc3cn[nH]c3C3CCCCC3)C2)c1` (stereo unspecified) gave VP16 counter 0.8%, GLP1R inv ag 10µM*, GLP1R ag 14.2%, RORg inh -19.1% and GLP1R cytotox -6.8%.
`CCNC(=S)NN(c1ccccc1)c1ccccc1` gave VP16 counter inconclusive, GLP1R inv ag inconclusive, GLP1R ag -0.6%, RORg inh 7.94µM* and GLP1R cytotox 7.0%.
O=C(NCc1nc2cccnc2n1Cc1ccc(F)cc1)c1ccccc1C(F)(F)F was read as GLP1R inv ag -29.9% and GLP1R cytotox 12.2%.
O=C(Nc1ccccc1-c1ccccc1)C12CC3CC(CC(C3)C1)C2 was read as VP16 counter 2.6%, GLP1R inv ag 2µM*, GLP1R ag 1.9%, RORg inh inconclusive and GLP1R cytotox 0.7%.
Screening COC1CC2CCC(C)[C@](O)(O2)C(=O)C(=O)N2CCCCC2C(=O)OC(C(C)CC2CCC(O)C(OC)C2)CC(=O)C(C)/C=C(/C)C(O)C(OC)C(=O)C(C)CC(C)C=CC=C/C=C\1C (stereo partly specified) returned VP16 counter inconclusive, GLP1R ag 1.0% and RORg inh -22.5%.
Screening O=c1c2c([N+](=O)[O-])cc([N+](=O)[O-])cc2sn1Cc1ccccc1 returned VP16 counter 4.47µM*, GLP1R inv ag -14.2%, GLP1R ag 10.8%, RORg inh 7.08µM* and GLP1R cytotox 3.5%.
`CCOC(=O)c1cnc2c(OC)cccc2c1N1CCN(c2ccc(OC)cc2)CC1` gave VP16 counter 2.24µM*, GLP1R inv ag inconclusive, GLP1R ag 12.0%, RORg inh -5.2% and GLP1R cytotox -13.1%.
COc1ccc(N2CC(NC(=O)c3cccs3)CC2=O)cc1OC (stereo unspecified) was read as GLP1R inv ag 11.1%, GLP1R ag 0.5% and GLP1R cytotox -2.8%.
Cc1cc(C)c2nc(NNC(=O)c3ccc(S(=O)(=O)N4CCCCC4)cc3)sc2c1 was read as VP16 counter 8.91µM*, GLP1R inv ag inconclusive, GLP1R ag 0.7%, RORg inh 3.16µM* and GLP1R cytotox -18.1%.
For Cc1ccn2cc(-c3cccc(NC(=O)C(C)C)c3)nc2c1 the results were VP16 counter inconclusive, GLP1R inv ag 12.3%, GLP1R ag -2.6%, RORg inh 3.98µM* and GLP1R cytotox -3.5%.
Screening Cc1ccc(-c2nc(N)s[n+]2-c2ccccc2)cc1 returned VP16 counter -7.1%, GLP1R inv ag 12.8%, GLP1R ag -1.3%, RORg inh -10.4% and GLP1R cytotox -5.3%.
CCOc1ccc(S(=O)(=O)NCCCN2CCOCC2)c2ccccc12 was read as VP16 counter -5.8%, GLP1R inv ag -4.8%, GLP1R ag 1.1%, RORg inh -1.3% and GLP1R cytotox -13.5%.
Cc1ccc(C(=O)N2c3ccc(C)cc3C(C)(c3ccccc3)CC2(C)C)cc1 (stereo unspecified) was read as GLP1R inv ag inconclusive and GLP1R cytotox 7.2%.
`CSc1ccccc1OCc1cc(C(=O)N2CCCC(C)C2)no1` (stereo unspecified) gave VP16 counter inconclusive, GLP1R inv ag inconclusive, GLP1R ag -3.6%, RORg inh 3.2% and GLP1R cytotox -2.9%.
For OCCCNC(=S)Nc1ccc(Oc2ccccc2)cc1 the results were VP16 counter inconclusive, GLP1R inv ag 10.2%, GLP1R ag 7.0%, RORg inh -13.8% and GLP1R cytotox -1.4%.
For COc1ccc(-c2csc(N(CCCN(C)C)C(=O)c3ccc(C(C)(C)C)cc3)n2)cc1 the results were VP16 counter inconclusive, GLP1R inv ag inconclusive, GLP1R ag -4.1%, RORg inh 18.0% and GLP1R cytotox inconclusive.
`COc1ccc(-c2nc(-c3ccccc3)oc2NC(C)C)cc1` gave VP16 counter -4.1% and RORg inh -2.8%.
For CC1CCN(C(=O)C(=O)c2cn(CC(=O)N3CCCC3)c3ccccc23)CC1 the results were VP16 counter -2.3%, GLP1R inv ag 7.5%, GLP1R ag 5.8%, RORg inh -8.2% and GLP1R cytotox -0.5%.
CCOC(=O)N1CCN(c2ccccc2OC)CC1 was read as VP16 counter 8.3%, GLP1R inv ag 18.8%, GLP1R ag -0.7%, RORg inh -6.6% and GLP1R cytotox -7.6%.
`CC(/C=C/c1ccc2c(c1)OCO2)=N/NC(=O)c1ccncc1` gave VP16 counter 17.8µM*, GLP1R inv ag -21.4%, GLP1R ag -1.7%, RORg inh 5.62µM* and GLP1R cytotox -17.1%.
For COc1cc(CCN2C(=O)N[C@@H](c3ccccc3)C(C(C)=O)=C2C)cc(OC)c1OC the results were VP16 counter 1.4% and RORg inh 0.0%.
For COc1ccc(-c2c(-c3ccc(OCC(=O)NN)cc3O)n[nH]c2C(F)(F)F)cc1 the results were VP16 counter 4.47µM*, GLP1R inv ag inconclusive, GLP1R ag -3.7%, RORg inh 6.31µM* and GLP1R cytotox 2.9%.
